The sample as a whole holds a higher share of hits than the screen did.
CHX counter: counter-screen hit for Shiga toxin inhibitors, cycloheximide | max response, % | AID 2314 | 12% of 300,000 active | cell reporter, cycloheximide protein synthesis inhibition counterscreen; in the data active means max response mostly above about 13%, no sharp cut-off; inactive means mostly below about 14%; further: read at 38.3 µM for the half of the compounds with a filed dose; 0% is about no effect
Tb PYK inh: blocks Trypanosoma brucei pyruvate kinase. Q57TT1. TbPYK enzyme, Kinase-Glo Plus ATP luminescence, 45 min. Potency, µM (series often up to 76.8 µM), without a hit: at the highest dose activity, negative = inhibition, most hits filed as inhibitors. 0.12% of 410,000 active. AID 624173; further: potency means the concentration at half of the fitted maximal effect; on the % scale 0 is the no-effect control and ±100 the full control effect; nearly all actives have a fitted effect of over 50% in size
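Readout: single end-point luminescence (Kinase-Glo Plus, 10 min). Reaction conditions were TbPYK/substrate plus 130 uM ADP, 45 min at RT, pH 7.2 TEA buffer. No-enzyme wells served as controls, and data were normalized before concentration-response fitting.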
Giardia FBPA inh: Giardia lamblia aldolase inhibition | purified Giardia FBPA | Potency, µM (titrated, usually from 59.6 µM), for the others: at the top dose activity, negative = inhibition, hits mostly inhibitors | 0.71% of 290,000 active | AID 2451; further: potency means the concentration at half of the fitted maximal effect; on the % scale 0 is the no-effect control and ±100 the full control effect; nearly all actives have a fitted effect of over 55% in size
Target sequence (A8B2U2 whole entry, looked up): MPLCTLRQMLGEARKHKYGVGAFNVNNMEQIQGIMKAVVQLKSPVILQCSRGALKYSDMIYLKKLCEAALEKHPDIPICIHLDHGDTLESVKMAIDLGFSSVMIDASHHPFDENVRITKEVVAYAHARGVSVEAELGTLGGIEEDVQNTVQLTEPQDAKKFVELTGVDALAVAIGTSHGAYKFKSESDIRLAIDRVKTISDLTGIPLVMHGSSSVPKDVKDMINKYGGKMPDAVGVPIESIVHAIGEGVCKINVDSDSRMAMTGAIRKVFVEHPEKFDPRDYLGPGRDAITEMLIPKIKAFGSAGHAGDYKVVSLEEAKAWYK
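Giardia FBPA (40 nM reagent) was preincubated 10 min at RT with compound (up to 57.5 uM final), then substrate plus GAPDH/TPI/NAD/arsenate coupling system with diaphorase/resazurin was added; resorufin fluorescence (525/598 nm) was read after 20 min.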
Shiga toxin inh: Shiga toxin inhibition; Vero cells, Shiga toxin protein synthesis inhibition reporter; inhibition, % at 38.7 µM; AID 2315; 9.2% of 290,000 active; in the data active means inhibition mostly above about 28%, no sharp cut-off; inactive means mostly below about 43%; further: 0% is about no effect
Sm TGR inh: blocks Schistosoma mansoni thioredoxin glutathione reductase; Q962Y6; purified TGR, DTNB reduction, TNB absorbance 405 nm; Potency, µM (series often up to 114 µM), for inactives: at the highest dose activity change, negative = inhibition, usual class: inhibitors; 3% of 360,000 active; further: potency means the concentration at half of the fitted maximal effect; on the % scale 0 is the no-effect control and ±100 the full control effect; nearly all actives have a fitted effect of over 60% in size
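Kinetic colorimetric format: TGR-catalysed, NADPH-driven DTNB reduction monitored via TNB absorbance. Enzyme dispensed at 20 nM; compound exposure 15 min at room temperature before reaction start.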
LmPK inh: blocks Leishmania mexicana pyruvate kinase activity | Q27686 | purified LmPK, Kinase-Glo ATP luminescence, 1 h | Potency, µM (series often up to 57.5 µM), without a hit: top-dose activity change, negative = inhibition, most hits filed as inhibitors | 0.37% of 290,000 active | AID 1721; further: potency means the concentration at half of the fitted maximal effect; on the % scale 0 is the no-effect control and ±100 the full control effect
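0.1 nM LmPK, 0.5 mM PEP, 0.1 mM ADP; 50 mM imidazole pH 7.2, 7 mM MgCl2, 50 mM KCl; 1 h RT. Kinase-Glo luminescence readout, normalized to no-enzyme (full inhibition) and uninhibited wells.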
Starred values were filed as active, the others as inactive; ? = inconclusive; / = not tested or not shown; [ ] = dose if it differs, or a comment. Unless noted, the call rests on the fitted dose curve; in most records, active means well fitted curve in the direction sought with a large enough effect; inconclusive means small, poorly fitted or top-dose-only effect, or another doubt; inactive means no such curve, though single readings can be large; an effect the other way counts as inactive or inconclusive.

SMILES	CHX counter	Tb PYK inh	Giardia FBPA inh	Shiga toxin inh	Sm TGR inh	LmPK inh
Cc1nnc(SCC(=O)Nc2nccs2)s1	-1.9	-7.8%	-3.4%	1.3	-0.1%	3.1%
Cc1ccc(NC(=O)c2ccc(Nc3ccccc3F)nc2)cc1	40.2*	1.0%	0.7%	14.8	3.0%	-2.7%
COc1ccc(C(=O)N/C(=C\c2ccco2)C(=O)NCc2ccco2)cc1	6.4	0.0%	/	-6.2	44.7µM*	6.1%
Cc1ccc(NC(=O)c2ccc3c(c2)CCN3S(C)(=O)=O)cc1C	29.3*	0.4%	2.7%	31.4*	-8.9%	0.9%
Cc1cc(C)c2c(c1)C1C=CCC1C(C(=O)O)N2 (configuration not stated)	10.3	/	/	-4.5	/	/
NC(=Nc1ccc(Cl)cc1)c1ccccc1	26.3*	-5.6%	6.9%	40.5	0.0%	2.3%
CCN1CCN(CC2COc3ccccc3O2)CC1 (configuration not stated)	1.7	1.2%	?	3.0	1.9%	3.5%
O=C(NCCSc1ccccc1)c1ccccc1F	/	-2.5%	/	/	/	/
O=C(NCCc1ccc(F)cc1)Nc1ccc2c(c1)OCO2	48.0*	-30.4%	-2.5%	58.0*	6.8%	-2.2%
O=C(NCCc1ccccc1)c1c(F)c(F)c(F)c(F)c1F	11.3	-5.1%	5.7%	32.5*	-3.4%	-2.7%
O=C(COc1ccc2ccccc2c1Br)N1CCCCC1	62.4*	?	/	88.5*	-0.2%	-5.1%
Cc1ccc(NC(=O)CN(C)C(=O)COC(=O)c2nc3nccc(C)n3n2)cc1	/	0.2%	/	/	-8.1%	/
O=C(CCSc1ccccc1)NC1CCCCCC1	33.1*	2.3%	1.3%	98.0*	/	-1.4%
Cc1ccc(C(=O)NCCCc2ccccc2)s1	52.8*	-1.2%	-7.6%	134.1*	-14.6%	-1.2%
FC(F)(F)c1cccc(NC2=NCCCS2)c1	0.9	2.0%	-2.4%	/	-15.3%	-1.8%
CCCOc1ccc(C(=O)NCC2OCCc3ccccc32)cc1 (configuration not stated)	/	-4.6%	/	/	-7.2%	/
CC(=O)c1cccc(NC(=O)COC(=O)c2n[nH]c3ccccc23)c1	19.3*	0.7%	-0.6%	102.0*	6.3%	0.0%
O=C(Nc1nc2ccc(F)cc2s1)c1ccccn1	-0.9	?	?	25.8	-7.2%	17.8µM*
ClCCn1cnc2c(SCc3ccccc3)ncnc21	/	-4.1%	/	/	/	/
O=C(NCc1ccco1)/C(=C\c1ccco1)NC(=O)c1ccc(Br)o1	3.9	-12.1%	-28.5%	7.1	28.2µM*	6.8%
COc1ccc(C2c3c(oc4ccc(Cl)cc4c3=O)C(=O)N2CCN2CCOCC2)cc1 (configuration not stated)	13.0*	-3.4%	-5.0%	32.2	-30.8%	8.5%
COc1cccc(/C=N/c2nc3ccccc3n2C)c1O	19.8*	-0.1%	-19.8%	33.3	-3.2%	?
O=C(NCc1ccco1)/C(=C\c1ccco1)NC(=O)c1ccco1	7.6	-2.4%	?	10.2	8.91µM*	8.2%
O=[N+]([O-])c1ccccc1CNCCc1ccc(F)cc1	40.3*	5.8%	-22.1%	68.0*	-12.1%	-0.6%
CN1CCN(CC(=O)c2cc(C(C)(C)C)c(O)c(C(C)(C)C)c2)CC1	-1.2	-2.5%	-23.8%	/	-28.9%	1.4%
SMILES	CHX counter	Tb PYK inh	Giardia FBPA inh	Shiga toxin inh	Sm TGR inh	LmPK inh
CCOC(=O)/C(=N/Nc1ccc(OC)cc1)Sc1nnc(CCc2ccccc2)n1-c1ccccc1	30.9*	-14.1%	?	-23.1	-6.8%	-3.3%
O=C(O)CCC(=O)NNC(=O)CCC(=O)Nc1ccccc1	1.1	-4.3%	-0.5%	11.9	/	1.7%
NC(Cc1ccc(OC(F)F)cc1)C(=O)O (configuration not stated)	-1.9	6.1%	-11.7%	-4.7	35.5µM*	-5.0%
O=C(COc1ccc(Br)cc1)NCc1ccccn1	-3.1	3.8%	-0.2%	9.1	8.0%	-12.0%
O=C(Nc1ccc(Cl)cn1)c1ccccc1SCc1ccccc1	5.8	3.4%	12.8%	20.8	-6.7%	-1.9%
O=C(NCc1ccco1)/C(=C\C=C\c1ccccc1)NC(=O)c1ccco1	2.3	-1.9%	-1.3%	31.3	0.0%	-2.8%
Cc1nc(-c2ccc(F)cc2)c(CC(=O)N(C)CC(=O)Nc2cccc(F)c2)s1	/	-6.4%	/	/	/	/
CCc1nnc(NC(=O)CSc2nnc3c(n2)[nH]c2ccccc23)s1	-5.0	0.7%	1.5%	25.2	2.8%	0.5%
CCN1CCN(C(=O)c2ccc(N3CC4CC(C3)c3cccc(=O)n3C4)c(NC(=O)c3cc(OC)cc(OC)c3)c2)CC1 (configuration not stated)	1.2	20.8%	-1.8%	-8.9	-4.4%	-4.3%
O=P(C(Cl)Cl)(N1CCOCC1)N1CCOCC1	-4.5	0.8%	0.5%	-5.0	-8.3%	0.2%
CCOc1ccc2[nH]c3c(NCCCOC)ncnc3c2c1	35.4*	2.4%	5.8%	48.3*	-1.1%	7.7%
FC(F)(F)c1ccc(-c2csc(-c3ccno3)n2)cc1	38.9*	3.2%	-13.4%	83.5*	-2.0%	0.6%
O=C(Cn1cc(S(=O)(=O)Cc2cccc(Cl)c2)c2ccccc21)Nc1ccccc1C(F)(F)F	/	-0.7%	/	/	0.3%	/
CN(C)C=NC1=NN(c2cccc(C(F)(F)F)c2)CC1	43.0*	-10.4%	13.4%	43.5*	?	-2.5%
CC(C)CCN1CC(C(=O)NCCC2=CCCCC2)CC1=O (configuration not stated)	21.2*	-5.4%	-8.1%	65.8*	-27.0%	9.8%
CC(C)c1ccc(N2C(=O)NC(=O)/C(=C/C=C/c3ccco3)C2=O)cc1	-2.0	-26.4%	-5.3%	-2.8	?	0.0%
NC[C@@H](O)c1ccc(O)c(O)c1	-9.1	/	?	-1.6	/	/
COc1ccc(NC(=S)NC23CC4CC(CC(C4)C2)C3)cc1OC	9.2	4.0%	/	-20.3	0.0%	-15.8%
COc1ccc(C)cc1NC(=O)C(Cc1ccccc1)NS(=O)(=O)c1ccc(Br)s1 (configuration not stated)	/	3.7%	/	/	-5.4%	/
Clc1ccc(CCNC(c2cccc(Cl)c2)c2nnc(-c3ccccc3)o2)cc1 (configuration not stated)	/	-1.4%	/	/	0.5%	/
O=S(=O)(c1ccccc1)c1nc(-c2ccco2)oc1NCc1ccccc1	9.0	0.2%	-17.0%	15.0	35.5µM*	4.0%
O=[N+]([O-])c1ccc(N/N=C/c2cn(-c3ccccc3)nc2-c2ccccc2)cc1	9.6	4.2%	-2.9%	30.8*	10.5%	-2.2%
COc1ccc(C(C(=O)NC2CCCCC2)N(C(=O)c2ccco2)c2ccccc2C(C)=O)cc1OC (configuration not stated)	-3.0	-1.1%	/	-6.6	-21.3%	-4.1%
O=C(NNc1ccccc1)Nc1ccccc1F	20.4*	-5.1%	11.7%	87.1*	7.1%	-16.0%
CCCCCCN1C[C@H](n2cc(C3CC3)nn2)[C@@H](O)C[C@@H]1c1ccccc1	/	-6.1%	/	/	/	/
COc1ccccc1N1CCN(C(=O)Nc2cccc(Cl)c2)CC1	26.5	-5.6%	-1.7%	27.5	-6.3%	0.7%

Compound activity (PubChem)
